We go through 27 compounds from the supplement of paper PMC4709259.

Structures can show the parent of a compound that is named as a salt. ± gives the standard deviation.

The subject of assay [1] is Jurkat. As to the kind of experiment: mean cell size (FSC-A) relative to DMSO control (fraction of control); higher = larger cells. As to conditions: 48 h. In outline: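 Jurkat cells seeded at 600 cells/µl were incubated 1 h, then exposed for 48h to the Enzo Screen-Well FDA Approved Drug Library v2.0 at 25µM in 0.9% (v/v) final DMSO. Drugs that cut counts below 20% of controls were diluted 10-fold and retested, down to 25nM. Cell count and mean cell size (forward scatter area) were read on an Accuri C6 flow cytometer, relative to solvent-only controls. Plates held 6-12 controls; values are means of 3 biological replicates.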

Assay [2] concerns Jurkat. As to the kind of experiment: cell count relative to DMSO control (fraction of control); higher = more cells (less growth inhibition). The note with it: 48 h.

For `O=C(O)c1ccc(-n2nc(-c3ccccc3O)nc2-c2ccccc2O)cc1` [Deferasirox] (concentration: 2.5 µM), the mean cell size in assay [1] worked out at 1.07 ± 0.021. The compound further showed a cell count in assay [2] of 0.636 ± 0.039.

Compound `C[N+](C)(C)CCOC(=O)CCC(=O)OCC[N+](C)(C)C` [Succinylcholine Chloride·2H2O] (concentration: 25 µM) gave a mean cell size in assay [1] of 0.943 ± 0.014. Besides, the cell count in assay [2] is 0.908 ± 0.081.

Regarding `CN(CCOc1ccc(NS(C)(=O)=O)cc1)CCc1ccc(NS(C)(=O)=O)cc1` [Dofetilide] (concentration: 25 µM), in assay [1], the mean cell size amounted to 0.962 ± 0.015. In addition, the cell count in assay [2] was found to be 0.872 ± 0.084.

Regarding `CC(C[N+](C)(C)C)OC(N)=O` (centres undefined) [Bethanechol Chloride] (concentration: 25 µM), the mean cell size in assay [1] amounted to 0.926 ± 0.034. Further, in assay [2], the cell count was 0.393 ± 0.12.

As to `CCCC(=O)Nc1ccc(OCC(O)CNC(C)C)c(C(C)=O)c1` (centres undefined) [Acebutolol·HCl] (concentration: 25 µM), the mean cell size in assay [1] was determined as 1.04 ± 0.041. The cell count in assay [2] is 0.798 ± 0.17.

On to `CN[C@@H]1[C@H](O[C@H]2[C@H](O[C@H]3[C@H](O)[C@@H](O)[C@H](N=C(N)N)[C@@H](O)[C@@H]3N=C(N)N)O[C@@H](C)[C@]2(O)C=O)O[C@@H](CO)[C@H](O)[C@H]1O` [Streptomycin Sulfate] (concentration: 25 µM), for which the mean cell size in assay [1] was determined as 0.996 ± 0.028. This compound had a cell count in assay [2] of 0.791 ± 0.011.

Take `CC(C)[C@H](N)C(=O)OCCOCn1cnc2c(=O)nc(N)[nH]c21` [Valacyclovir·HCl] (concentration: 25 µM): the mean cell size in assay [1] was 0.987 ± 0.03. This compound also yielded a cell count in assay [2] of 0.332 ± 0.065.

In assay [1], `COc1c(N2C[C@@H]3CCCN[C@@H]3C2)c(F)cc2c(=O)c(C(=O)O)cn(C3CC3)c12` [Moxifloxacin·HCl] (concentration: 25 µM) came in with a mean cell size of 0.919 ± 0.01. This compound also yielded a cell count in assay [2] of 0.632 ± 0.14.

On to `COCCOC(=O)C1=C(C)NC(C)=C(C(=O)OC(C)C)C1c1cccc([N+](=O)[O-])c1` (centres undefined) [Nimodipine] (concentration: 25 µM), for which the mean cell size in assay [1] turned out to be 0.938 ± 0.027. In assay [2], this compound yielded a cell count of 0.628 ± 0.17.

Regarding `COC(=O)Nc1nc2cc(C(=O)c3ccccc3)ccc2[nH]1` [Mebendazole] (concentration: 250 nM), the mean cell size in assay [1] was found to be 0.965 ± 0.029. For the same compound, the cell count in assay [2] worked out at 0.686 ± 0.074.

Compound `Cc1ccccc1N1C(=O)c2cc(S(N)(=O)=O)c(Cl)cc2NC1C` (centres undefined) [Metolazone] (concentration: 25 µM) came in with a mean cell size in assay [1] of 0.997 ± 0.03. Besides, in assay [2], the cell count came to 0.918 ± 0.095.

On to `Nc1nc(Cl)nc2c1ncn2[C@H]1C[C@H](O)[C@@H](CO)O1` [Cladribine] (concentration: 250 nM), for which the mean cell size in assay [1] came out at 1.17 ± 0.034. Further, in assay [2], the cell count was 0.268 ± 0.024.

In assay [1], `CC12CC3CC(C)(C1)CC(N)(C3)C2` [Memantine·HCl] (concentration: 25 µM) registered a mean cell size of 1 ± 0.061. Also, the cell count in assay [2] worked out at 0.797 ± 0.017.

As to `Cc1nnc(SCC2=C(C(=O)O)N3C(=O)[C@@H](NC(=O)Cn4cnnn4)[C@H]3SC2)s1` [Cefazolin·Na] (concentration: 25 µM), in assay [1], the mean cell size came to 0.964 ± 0.048. The same compound registered a cell count in assay [2] of 0.768 ± 0.013.

As to `CC=CC(=O)N(CC)c1ccccc1C` [Crotamiton] (concentration: 25 µM), in assay [1], the mean cell size amounted to 0.972 ± 0.034. The same compound registered a cell count in assay [2] of 0.809 ± 0.17.

Take `CC(=O)OCC(CCn1cnc2cnc(N)nc21)COC(C)=O` [Famciclovir] (concentration: 25 µM): in assay [1], the mean cell size is 0.925 ± 0.053. The compound further displayed a cell count in assay [2] of 0.465 ± 0.18.

Compound `CC(=O)Nc1ccc(O)cc1` [Acetaminophen] (concentration: 25 µM) came in with a mean cell size in assay [1] of 1.03 ± 0.037. The same compound gave a cell count in assay [2] of 0.891 ± 0.031.

With `CC[C@H]1OC(=O)[C@H](C)C(=O)[C@H](C)[C@@H](O[C@@H]2O[C@H](C)C[C@H](N(C)C)[C@H]2O)[C@](C)(OC)C[C@@H](C)C(=O)[C@H](C)[C@H]2N(CCCCn3cnc(-c4cccnc4)c3)C(=O)O[C@]12C` [Telithromycin] (concentration: 25 µM), the mean cell size in assay [1] amounted to 0.921 ± 0.049. The compound also showed a cell count in assay [2] of 0.949 ± 0.057.

`Nc1nc(F)nc2c1ncn2[C@@H]1O[C@H](COP(=O)(O)O)[C@@H](O)[C@@H]1O` [Fludarabine Phosphate] (concentration: 2.5 µM) yielded a mean cell size in assay [1] of 1.327 ± 0.0094. Moreover, the cell count in assay [2] turned out to be 0.378 ± 0.024.

In assay [1], `CO/N=C(\C(=O)N[C@@H]1C(=O)N2C(C(=O)O)=C(COC(N)=O)CS[C@H]12)c1ccco1` [Cefuroxime·Na] (concentration: 25 µM) displayed a mean cell size of 0.994 ± 0.028. In assay [2], the cell count was determined as 0.945 ± 0.051.

As for `Clc1ccc(COC(Cn2ccnc2)c2ccc(Cl)cc2Cl)c(Cl)c1` (centres undefined) [Miconazole] (concentration: 25 µM), the mean cell size in assay [1] amounted to 0.976 ± 0.04. The compound further showed a cell count in assay [2] of 0.586 ± 0.11.

`CC1(C)O[C@@H]2C[C@H]3[C@@H]4CCC5=CC(=O)C=C[C@]5(C)[C@@]4(F)[C@@H](O)C[C@]3(C)[C@]2(C(=O)CO)O1` [Triamcinolone Acetonide] (concentration: 25 µM): the mean cell size in assay [1] came to 0.997 ± 0.039. Besides, the cell count in assay [2] is 0.789 ± 0.084.

For the compound `CC[C@H](C)C(=O)O[C@H]1C[C@H](O)C=C2C=C[C@H](C)[C@H](CC[C@@H](O)C[C@@H](O)CC(=O)O)[C@H]21` [Pravastatin·Na] (concentration: 25 µM), in assay [1], the mean cell size was determined as 1.07 ± 0.028. For the same compound, in assay [2], the cell count was 0.771 ± 0.15.

In assay [1], `COc1ccc(OC)c(C(O)CNC(=O)CN)c1` (centres undefined) [Midodrine·HCl] (concentration: 25 µM) had a mean cell size of 0.942 ± 0.065. In assay [2], the cell count was found to be 0.55 ± 0.15.

`NCCC(O)(P(=O)(O)O)P(=O)(O)O` [Pamidronate Disodium  Pentahydrate (Pamidronic Acid)] (concentration: 25 µM): in assay [1], the mean cell size stood at 0.967 ± 0.034. The cell count in assay [2] worked out at 0.822 ± 0.023.

`Cc1cn[nH]c1` [Fomepizole] (concentration: 25 µM) gave a mean cell size in assay [1] of 0.99 ± 0.036. The same compound registered a cell count in assay [2] of 0.868 ± 0.17.

Regarding `CN(C)CCCN1c2ccccc2CCc2ccc(Cl)cc21` [Clomipramine·HCl] (concentration: 25 µM), the mean cell size in assay [1] worked out at 0.961 ± 0.035. This compound yielded a cell count in assay [2] of 0.4539 ± 0.0031.
